± gives the standard deviation.
What was measured:
[1] = system: MILI (PIWIL2) piRISC loaded with piRNA #1 (26 nt); assay: pre-steady-state target cleavage rate (min^-1); guide: piRNA #1 5'p-UGAGGUAGUAGGUUGUAUAGUAUCCA; higher = faster piRNA-guided slicing of the target; details: auxiliary factor: 500 nM mouse GTSF1;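 further: 1 nM active piRISC with 0.1 nM target library at 33 °C single turnover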
How it was run: (§1)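 A burst-and-steady-state fit was used to obtain the pre-steady-state cleavage rate. The input data were sequencing reads of uncleaved targets, normalised to depth and to weakly complementary targets, from a […] transcribed, DNA-blocked target RNA library mixed with 1 nM active affinity-purified piRISC holding one synthetic guide, with or without 500 nM GTSF1 partner protein, in HEPES–potassium acetate buffer at 33 °C for 0–8 or 0–960 min. Three trials were pooled and k3 was capped at 0.0001 min^-1.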

[2] = system: EfPiwi piRISC loaded with piRNA #1 (26 nt); assay: pre-steady-state target cleavage rate (min^-1); auxiliary factor: 500 nM Ephydatia muelleri Gtsf1; guide: piRNA #1 5'p-UGAGGUAGUAGGUUGUAUAGUAUCCA; MIWI and MILI are mouse PIWI proteins and EfPiwi is from a freshwater sponge; tags in brackets are library labels; higher = faster piRNA-guided slicing of the target
How it was run: as §1

| Sequence | pre-steady-state target cleavage rate [1] | pre-steady-state target cleavage rate [2] |
| --- | --- | --- |
| GGAGACCUAUCUAUACAACCUCCUACCUCA | 0.0185 ± 0.0046 | 0.00509 ± 0.0028 |
| GGAGUGGAUACAAUACAACCUACUACCUCA | 0.174 ± 0.0095 | 0.0165 ± 0.0068 |
| GGAGACCAUACUAUACCAACCUACUACCUCA | 0.0299 ± 0.0075 | 0.00761 ± 0.0031 |
| GGAGACGAUACUUACAACCUACUACCUCA | 0.114 ± 0.01 | 0.00671 ± 0.0036 |
| GGAGUGGAUACUAUACAACCUAUUACCUCA | 0.158 ± 0.014 | 0.0922 ± 0.034 |
| GGAGACGAUACUAUACUAGCUACUACCUCA | 0.198 ± 0.011 | 0.00469 ± 0.0025 |
| GGAGUGGAUACUAUACUACGUACUACCUCA | 0.042 ± 0.0043 | 0.00381 ± 0.0021 |
| GGAGACGAUACUAUACAACCUACAAGCUCA | 0.0171 ± 0.0086 | 0.00381 ± 0.0023 |
| GGAGUGGAUACUCUACAACCUACUACCUCA | 0.194 ± 0.011 | 0.00588 ± 0.0041 |
| GGAGACCUUACUAAACAACCUACUACCUCA | 0.112 ± 0.012 | 0.00463 ± 0.0036 |
| GGAGUGCAUACUAUACAACGUACUACCUCA | 0.0301 ± 0.0044 | 0.00739 ± 0.0027 |
| GGAGAGGAUACUUUACAACCUACUACCUGA | 0.0593 ± 0.011 | 0.00329 ± 0.0017 |
| GGAGACCAUACUAUACAACUACUACCUCA | 0.0423 ± 0.0075 | 0.00486 ± 0.0035 |
| GGAGACCUAUCUAUACAACCUACUACUUCA | 0.0866 ± 0.0097 | 0.0119 ± 0.0067 |
| GGAGACCUAACUAUACAACCUACUCCCUCA | 0.0941 ± 0.022 | 0.00341 ± 0.0031 |
| GGAGAGGAUACUAUACAACCUACUACACUCA | 0.136 ± 0.019 | 0.00522 ± 0.0018 |
| GGAGAGGAUACUAUACAACUACUACCUCA | 0.0329 ± 0.0041 | 0.00869 ± 0.0042 |
| GGAGUGGAUACUAUACAGCCUACUACCUCA | 0.147 ± 0.0093 | 0.216 ± 0.073 |
| GGAGACCAUACUAUACUACCUACUACGUCA | 0.104 ± 0.017 | 0.0039 ± 0.0028 |
| GGAGACCUUACUAUUCAACCUACUACCUCA | 0.15 ± 0.012 | 0.00413 ± 0.0039 |

| Sequence | pre-steady-state target cleavage rate [1] | pre-steady-state target cleavage rate [2] |
| --- | --- | --- |
| GGAGUGGAUCUAUACAACCUACUACCUCA | 0.155 ± 0.011 | 0.0612 ± 0.029 |
| GGAGUGGAUACUAUACAACCUAACUACCUCA | 0.0255 ± 0.0041 | 0.00456 ± 0.0023 |
| GGAGACCUUACUAUACAACCUAUUACCUCA | 0.226 ± 0.019 | 0.0052 ± 0.0025 |
| GGAGAGGAAACUAUACAACCUACUACCUCA | 0.222 ± 0.026 | 0.00596 ± 0.0036 |
| GGAGAGGAUAACUAUACAACCUACUACCUCA | 0.0525 ± 0.0054 | 0.104 ± 0.039 |
| GGAGACCUAACUAUACAAACUACUACCUCA | 0.248 ± 0.025 | 0.0044 ± 0.0038 |
| GGAGUGGAUACUAUACAAGCUACUACGUCA | 0.0651 ± 0.013 | 0.00405 ± 0.0015 |
| GGAGACGAUACUAUACAACCUACAACCUGA | 0.0121 ± 0.0074 | 0.00441 ± 0.0022 |
| GGAGACCUAUCUAUACAUCCUACUACCUGA | 0.0957 ± 0.022 | 0.00459 ± 0.0036 |
| GGAGACGAUACUAUGACAACCUACUACCUCA | 0.186 ± 0.017 | 0.00896 ± 0.0044 |
| GGAGACGAUACUAUACAACCUACUCACCUCA | 0.122 ± 0.019 | 0.00418 ± 0.0019 |
| GGAGAGCAUACUAUUCAACCUACUACCUCA | 0.217 ± 0.017 | 0.00555 ± 0.0041 |
| GGAGACCAUACUAUACAACCUCCUACCUCA | 0.0492 ± 0.0088 | 0.00434 ± 0.0015 |
| GGAGUGGAUACUAUACAACCUACUACGCUCA | 0.111 ± 0.015 | 0.00482 ± 0.0021 |
| GGAGACGAUACUAUACAACCUACUUACCUCA | 0.169 ± 0.014 | 0.0069 ± 0.0023 |
| GGAGACCUGACUAUACAACCUACUACCUCA | 0.125 ± 0.028 | 0.0243 ± 0.01 |
| GGAGAGGAACUAUACAACCUACUACCUCA | 0.167 ± 0.013 | 0.00746 ± 0.0049 |
| GGAGAGGCAUACUAUACAACCUACUACCUCA | 0.177 ± 0.014 | 0.0477 ± 0.017 |
| GGAGUGGUUACUAUACAACCUACAACCUCA | 0.0861 ± 0.0095 | 0.00227 ± 0.0015 |
| GGAGACGAUACUAUACAACCUAGAACCUCA | 0.0145 ± 0.0064 | 0.00278 ± 0.0012 |

| Sequence | pre-steady-state target cleavage rate [1] | pre-steady-state target cleavage rate [2] |
| --- | --- | --- |
| GGAGAGGAUACUAUACAAACCUACUACCUCA | 0.00683 ± 0.0028 | 0.0671 ± 0.028 |
| GGAGACGAUUCUAUACAACCAACUACCUCA | 0.00752 ± 0.0023 | 0.00258 ± 0.0018 |
| GGAGACCUAUGAAUCACAACCUACUACCUCA | 0.0111 ± 0.0034 | 0.00389 ± 0.0034 |
| GGAGACCUUAGCUAUACAACCUACUACCUCA | 0.112 ± 0.015 | 0.0684 ± 0.027 |
| GGAGACCAUACUAUACAACCUACUAGCUGA | 0.0115 ± 0.0056 | 0.00669 ± 0.0037 |
| GGAGACCUAACUAUACAACCUACUACCUUCA | 0.14 ± 0.028 | 0.0285 ± 0.011 |
| GGAGACCUAACUAUCCAACCUACUACCUCA | 0.208 ± 0.038 | 0.00727 ± 0.004 |
| GGAGACGAUACUAUUCAACCUAGUACCUCA | 0.0492 ± 0.01 | 0.0035 ± 0.0018 |
| GGAGAGCAUAGUAUACAACCUACUACCUCA | 0.0921 ± 0.0087 | 0.0077 ± 0.0045 |
| GGAGACCAUUGAAUACAACCUACUACCUCA | 0.0121 ± 0.0038 | 0.00581 ± 0.0033 |
| GGAGACGAUACUAUACAACCUGACUACCUCA | 0.00401 ± 0.0024 | 0.00426 ± 0.0019 |
| GGAGUGGAUACUAUUCAACCUACUAGCUCA | 0.0538 ± 0.0095 | 0.0025 ± 0.0021 |
| GGAGACGAUACUAUACAACCUACUACCCUCA | 0.176 ± 0.021 | 0.00506 ± 0.0015 |
| GGAGACGAUACUAUACAUCCUACUUCCUCA | 0.157 ± 0.028 | 0.00415 ± 0.0023 |
| GGAGACCAUCUAUACAACCUACUACCUCA | 0.112 ± 0.013 | 0.00903 ± 0.0054 |
| GGAGUGGAUACUAUAGAACCUACUACGUCA | 0.0161 ± 0.0041 | 0.00205 ± 0.0016 |
| GGAGUGGAUACUAUACUACCUACUAGCUCA | 0.0877 ± 0.012 | 0.0027 ± 0.0021 |
| GGAGAGGAAUACUAUACAACCUACUACCUCA | 0.172 ± 0.0098 | 0.0974 ± 0.034 |
| GGAGACCAUACUAUACUACCUAGUACCUCA | 0.0453 ± 0.0095 | 0.00377 ± 0.0033 |
| GGAGACGAUAGUUUACAACCUACUACCUCA | 0.129 ± 0.01 | 0.0165 ± 0.0088 |
